Measurements published in the supplement of paper PMC11624193, “Coupling cellular drug-target engagement to downstream pharmacology with CeTEAM” (Nature Communications, 2024).
Counter-ions that a name gives are not always drawn. Unmarked numbers belong to inactive results.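 The calls were made as follows: active = log2 fold change beyond 2 SD from the library mean after excluding viability outliers; inactive = within 2 SD.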

Each compound was assayed against PARP1 L713F-nLuc biosensor (HCT116) (UniProt P09874) (assay: PARP1 L713F-nLuc/akaLuc ratio relative to DMSO control (biosensor stabilization) (fold change); higher = more PARP1 biosensor stabilization (target engagement / stabilizer), active = hit call of the paper). Conditions: stock concentration (mM; final µM = stock mM x 1): 10; 24 h.
Chain of PARP1 L713F-nLuc biosensor (HCT116) (P09874 whole entry L713F, looked up): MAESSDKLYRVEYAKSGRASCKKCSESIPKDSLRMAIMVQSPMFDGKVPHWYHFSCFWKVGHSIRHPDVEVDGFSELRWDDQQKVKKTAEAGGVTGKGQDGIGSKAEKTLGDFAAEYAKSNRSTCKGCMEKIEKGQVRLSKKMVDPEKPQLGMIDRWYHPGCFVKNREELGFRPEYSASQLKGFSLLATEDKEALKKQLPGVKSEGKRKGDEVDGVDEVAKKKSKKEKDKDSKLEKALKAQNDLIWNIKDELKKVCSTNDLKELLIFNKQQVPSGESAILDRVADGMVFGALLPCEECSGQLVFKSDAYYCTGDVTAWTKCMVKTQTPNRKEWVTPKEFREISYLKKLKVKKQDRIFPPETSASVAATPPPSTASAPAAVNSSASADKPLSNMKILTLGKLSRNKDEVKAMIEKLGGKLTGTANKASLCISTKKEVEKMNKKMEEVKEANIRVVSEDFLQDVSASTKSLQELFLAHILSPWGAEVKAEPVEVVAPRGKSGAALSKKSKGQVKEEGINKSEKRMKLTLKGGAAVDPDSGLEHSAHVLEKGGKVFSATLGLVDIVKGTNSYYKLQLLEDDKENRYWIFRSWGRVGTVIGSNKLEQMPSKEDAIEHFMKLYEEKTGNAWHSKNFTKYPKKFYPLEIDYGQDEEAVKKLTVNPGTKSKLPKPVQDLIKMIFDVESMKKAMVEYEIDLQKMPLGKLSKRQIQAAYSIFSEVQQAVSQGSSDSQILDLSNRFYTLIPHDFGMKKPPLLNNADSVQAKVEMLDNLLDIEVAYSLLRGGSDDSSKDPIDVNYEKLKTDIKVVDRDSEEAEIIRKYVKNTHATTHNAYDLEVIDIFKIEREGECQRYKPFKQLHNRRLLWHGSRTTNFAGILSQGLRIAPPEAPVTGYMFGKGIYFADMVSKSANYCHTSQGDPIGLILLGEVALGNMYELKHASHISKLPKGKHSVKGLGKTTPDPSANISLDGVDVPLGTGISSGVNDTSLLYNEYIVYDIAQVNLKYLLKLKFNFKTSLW

Structure (SMILES)	PARP1 L713F-nLuc/akaLuc ratio
c1cc(SSc2ccns2)sn1	1.1
Nc1nc(Cl)nc2c1ncn2[C@H]1C[C@H](O)[C@@H](CO)O1 [Cladribine]	0.383
Nc1nc(OCc2ccc(CNC(=O)C(F)(F)F)cc2)c2[nH]cnc2n1 [PIN1 inhibitor API-1]	1.38
COc1ccc(S(=O)(=O)Nc2cccnc2Nc2ccc(O)cc2)cc1	1.28
COc1cc2nc(N3CCCN(C)CC3)nc(NC3CCN(Cc4ccccc4)CC3)c2cc1OC	0.488
CCS(=O)(=O)N1CCN(c2ccc(Nc3ncc(C(N)=O)c(NC4CC4)n3)cc2)CC1	1.99
Cc1[nH]nc(C(F)(F)F)c1Cc1sc2c(c1C(=O)N1C[C@](C)(O)CO1)c(=O)n(C)c(=O)n2C(C)C	0.93
CN1CCN(c2ccc(-c3cccc(CN4CCOCC4)c3)cc2NC(=O)c2c[nH]c(=O)cc2C(F)(F)F)CC1	0.636
O=c1[nH]c(Oc2cnn(Cc3ccccc3)c2)nc2cnccc12	0.946
Cc1ccc(Oc2nc3cc(-c4ccc5c(ccn5C)c4)c(Cl)cc3[nH]2)cc1C(=O)O	0.541
NC(=O)c1cccc2cn(-c3ccc([C@@H]4CCCNC4)cc3)nc12 [Niraparib]	4.32 (active)
CC(C)(O)[C@H]1CC[C@H](Nc2ccc3ncc(-c4cccc(C(F)(F)F)c4)n3n2)CC1	0.732
C=CC(=O)N1C[C@@H](Nc2ncnc3[nH]ccc23)CC[C@H]1C [(2R,5S)-Ritlecitinib]	1.05
CNS(=O)(=O)C[C@H]1CC[C@H](N(C)c2[nH]cnc3nccc2-3)CC1 [Oclacitinib (maleate)]	0.749
O=C(/C=C/c1ccc(O)c(O)c1)c1ccc(O[C@@H]2O[C@H](CO)[C@@H](O)[C@H](O)[C@H]2O)c(O)c1O [Marein]	0.984
Cc1ccc(NC(=O)c2ccc(CN3CC[C@H](N(C)C)C3)c(C(F)(F)F)c2)cc1Nc1nccc(-c2cncnc2)n1 [Bafetinib (INNO-406)]	0.726
COc1cc2ccc(=O)oc2cc1O[C@@H]1O[C@H](CO)[C@@H](O)[C@H](O)[C@H]1O [Scopolin]	1.04
C=C1CCC[C@]2(C)C=C3OC(=O)C(C)=C3C[C@@H]12 [Atractylenolide I]	0.934
C[C@@H](Nc1cc(F)cc(F)c1)c1cc(C(=O)N(C)C)cc2c(=O)cc(N3CCOCC3)oc12	0.667

Structure (SMILES)	PARP1 L713F-nLuc/akaLuc ratio
CNC(=O)c1cc(Oc2ccc(NC(=O)Nc3ccc(Cl)c(C(F)(F)F)c3)c(F)c2)ccn1 [Regorafenib (BAY 73-4506)]	0.687
COc1nc(Nc2cc(S(C)(=O)=O)ccc2N[C@@H](c2cccc3c2OC(F)(F)O3)c2ncccc2Cl)nc(N2CCNCC2)n1	0.707
NC(=O)c1cnc2[nH]ccc2c1N[C@@H]1[C@@H]2CC3C[C@H]1C[C@@](O)(C3)C2 [Peficitinib]	1.02
CC(C)Oc1ccc(-c2nn([C@@H](C)c3oc4ccc(F)cc4c(=O)c3-c3cccc(F)c3)c3ncnc(N)c23)cc1F [umbralisib (TGR-1202)]	1.01
CCS(=O)(=O)N1CC(CC#N)(n2cc(-c3ncnc4[nH]ccc34)cn2)C1	0.444
COc1ccc(-c2c(-c3ccc(C#N)c(F)c3)nc(N3CCC(N)CC3)n(C)c2=O)cc1F [Pulrodemstat (benzenesulfonate)]	1.26
CNC[C@@H](O)COc1ccc(Cl)c(-c2nc(-c3c(C)noc3C)c(C)c(N3CC4(CCN(C(=O)OC)CC4)C3)n2)c1	0.955
CN(C)C(=N)N=C(N)N [Metformin D6 (hydrochloride)]	1.08
Cc1cc(Nc2nc(N[C@@H](C)c3ccc(F)cc3)c(C#N)cc2F)n[nH]1	13.6 (active)
CNC(=O)c1ccc2cc([C@@]3(O)CCn4cncc43)ccc2c1 [TAK-700 (Orteronel)]	0.776
Clc1ccc(Nc2nnc(Cc3ccncc3)c3ccccc23)cc1 [Vatalanib (PTK787) 2HCl]	0.831
CCCS(=O)(=O)N[C@H]1C[C@@H](N(C)c2ncnc3[nH]ccc23)C1 [Abrocitinib]	0.869
O=c1cc(-c2ccc(O[C@@H]3O[C@H](CO)[C@@H](O)[C@H](O)[C@H]3O)cc2)oc2cc(O)c([C@@H]3O[C@H](CO)[C@@H](O)[C@H](O)[C@H]3O[C@@H]3OC[C@H](O)[C@H](O)[C@H]3O)c(O)c12 [Vaccarin]	0.723
Cc1cc(C)nc(SCC(=O)Nc2ncc(Cc3cccc(OCc4cn(Cc5ccccc5)nn4)c3)s2)n1	0.615
CCN(C(=O)CO)[C@H]1CN(/C(=N\C#N)Nc2cccc(OC(F)F)c2)N=C1c1ccc(Cl)c(Cl)c1	1.37
C[C@H](Nc1cc(-c2cnn(C)c2)cc(Nc2cnccn2)n1)c1ccc(F)cc1 [Ilginatinib hydrochloride]	0.281 (active)
N#Cc1cc2cc(CN3CCC(Nc4ncnc5sc(CC(F)(F)F)cc45)CC3)c(O)cc2n1Cc1cn[nH]c1	0.315 (active)
NC1(c2ccc(-c3nc4ccn5c(=O)[nH]nc5c4cc3-c3ccccc3)cc2)CCC1	0.79
O=C(O)[C@]1(Cc2cccc(Nc3nccs3)n2)CC[C@@H](Oc2cccc(Cl)c2F)CC1	1.05
